This note sets out measurements from ChEMBL document CHEMBL1961873, “Compounds: GSK PKIS; Assays: Nanosyn kinase panel” (2012).

Assay [1] deals with Tyrosine-protein kinase CSK (Homo sapiens) (UniProt P41240). The conditions noted are these: at 1 µM.
The target in assay [2] is T1, Discoidin domain-containing receptor 2 (Homo sapiens) (UniProt Q16832).
T1 sequence (whole entry): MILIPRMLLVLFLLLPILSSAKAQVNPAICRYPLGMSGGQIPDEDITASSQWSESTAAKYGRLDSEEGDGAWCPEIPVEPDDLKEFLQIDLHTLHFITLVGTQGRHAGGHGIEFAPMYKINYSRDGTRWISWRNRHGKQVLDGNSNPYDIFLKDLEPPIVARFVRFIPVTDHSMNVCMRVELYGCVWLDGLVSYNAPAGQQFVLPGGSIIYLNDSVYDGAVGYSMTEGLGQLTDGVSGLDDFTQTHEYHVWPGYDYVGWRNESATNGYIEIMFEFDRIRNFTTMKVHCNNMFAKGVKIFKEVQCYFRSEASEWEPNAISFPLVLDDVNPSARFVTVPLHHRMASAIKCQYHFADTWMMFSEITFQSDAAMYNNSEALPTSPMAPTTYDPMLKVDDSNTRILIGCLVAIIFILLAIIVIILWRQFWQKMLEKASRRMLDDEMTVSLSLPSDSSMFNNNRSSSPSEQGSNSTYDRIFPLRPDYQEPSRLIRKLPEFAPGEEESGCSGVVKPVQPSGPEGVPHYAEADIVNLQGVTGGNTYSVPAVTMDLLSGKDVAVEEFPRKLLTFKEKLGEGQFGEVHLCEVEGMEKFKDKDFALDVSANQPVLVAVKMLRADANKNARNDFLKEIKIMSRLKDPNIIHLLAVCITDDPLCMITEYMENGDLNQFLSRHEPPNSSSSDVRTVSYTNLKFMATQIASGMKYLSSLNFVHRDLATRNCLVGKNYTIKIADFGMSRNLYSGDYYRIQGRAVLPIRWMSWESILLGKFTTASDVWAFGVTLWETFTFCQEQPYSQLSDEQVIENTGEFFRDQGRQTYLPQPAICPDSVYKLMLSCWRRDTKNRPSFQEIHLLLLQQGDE
The conditions noted are these: at 0.1 µM.

For assay [3], the target named is T1, Discoidin domain-containing receptor 2 (Homo sapiens). To be noted: at 1 µM.
In assay [4] the target is Epidermal growth factor receptor (Homo sapiens) (UniProt P00533). To be noted: at 0.1 µM.
The target is the same in assay [5]. To be noted: at 1 µM.
Assay [6] deals with Epidermal growth factor receptor (Homo sapiens), P00533 [L858R]. To be noted: at 0.1 µM.
Assay [7] shares this test system. To be noted: at 1 µM.
The test system of assay [8] is Epidermal growth factor receptor (Homo sapiens), P00533 [L861Q]. The conditions noted are these: at 0.1 µM.
Assay [9] shares this test system. The conditions noted are these: at 1 µM.
For assay [10], the system named is Epidermal growth factor receptor (Homo sapiens), P00533 [T790M]. To be noted: at 0.1 µM.
For assay [11] the test system is unchanged. To be noted: at 1 µM.
The test system of assay [12] is Epidermal growth factor receptor (Homo sapiens), P00533 [L858R,T790M]. To be noted: at 0.1 µM.
The test system is the same in assay [13]. The conditions noted are these: at 1 µM.
The target in assay [14] is Ephrin type-A receptor 2 (Homo sapiens) (UniProt P29317). To be noted: at 0.1 µM.
For assay [15] the target is unchanged. To be noted: at 1 µM.
The target of assay [16] is T2, Ephrin type-A receptor 3 (Homo sapiens) (UniProt P29320).
T2 sequence (whole entry): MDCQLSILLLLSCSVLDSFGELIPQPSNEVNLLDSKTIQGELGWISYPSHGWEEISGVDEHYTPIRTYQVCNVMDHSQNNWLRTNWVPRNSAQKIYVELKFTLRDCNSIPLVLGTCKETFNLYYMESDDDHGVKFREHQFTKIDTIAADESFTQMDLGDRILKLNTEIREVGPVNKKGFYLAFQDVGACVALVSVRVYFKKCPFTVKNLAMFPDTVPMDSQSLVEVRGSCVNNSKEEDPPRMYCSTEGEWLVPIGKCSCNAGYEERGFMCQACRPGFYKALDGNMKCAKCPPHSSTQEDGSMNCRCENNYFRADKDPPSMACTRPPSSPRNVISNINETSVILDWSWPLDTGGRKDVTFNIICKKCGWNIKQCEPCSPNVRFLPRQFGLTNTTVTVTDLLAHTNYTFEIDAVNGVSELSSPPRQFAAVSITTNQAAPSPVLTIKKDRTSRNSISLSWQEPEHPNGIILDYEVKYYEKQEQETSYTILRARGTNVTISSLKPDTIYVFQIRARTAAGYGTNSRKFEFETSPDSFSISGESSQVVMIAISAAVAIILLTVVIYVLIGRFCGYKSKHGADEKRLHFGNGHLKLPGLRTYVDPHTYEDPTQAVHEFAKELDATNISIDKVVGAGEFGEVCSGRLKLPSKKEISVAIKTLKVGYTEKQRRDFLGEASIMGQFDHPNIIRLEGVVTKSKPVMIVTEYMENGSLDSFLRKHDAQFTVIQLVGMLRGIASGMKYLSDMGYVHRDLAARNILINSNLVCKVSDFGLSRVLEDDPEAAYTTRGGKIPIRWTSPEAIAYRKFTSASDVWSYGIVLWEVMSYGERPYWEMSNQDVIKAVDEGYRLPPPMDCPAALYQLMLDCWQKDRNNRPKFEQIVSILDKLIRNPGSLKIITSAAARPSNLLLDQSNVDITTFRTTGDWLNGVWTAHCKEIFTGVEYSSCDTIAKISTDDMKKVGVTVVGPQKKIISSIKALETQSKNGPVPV
The conditions noted are these: at 0.1 µM.

Assay [17] has as its target T2, Ephrin type-A receptor 3 (Homo sapiens). To be noted: at 1 µM.
In assay [18] the target is Ephrin type-A receptor 4 (Homo sapiens) (UniProt P54764). To be noted: at 0.1 µM.
Assay [19] shares this target. The conditions noted are these: at 1 µM.
The target of assay [20] is T3, Ephrin type-B receptor 2 (Homo sapiens) (UniProt P29323).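 Further: reported as mean inhibition of EPHB2, from the GSK PKIS dataset.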
T3 sequence (whole entry): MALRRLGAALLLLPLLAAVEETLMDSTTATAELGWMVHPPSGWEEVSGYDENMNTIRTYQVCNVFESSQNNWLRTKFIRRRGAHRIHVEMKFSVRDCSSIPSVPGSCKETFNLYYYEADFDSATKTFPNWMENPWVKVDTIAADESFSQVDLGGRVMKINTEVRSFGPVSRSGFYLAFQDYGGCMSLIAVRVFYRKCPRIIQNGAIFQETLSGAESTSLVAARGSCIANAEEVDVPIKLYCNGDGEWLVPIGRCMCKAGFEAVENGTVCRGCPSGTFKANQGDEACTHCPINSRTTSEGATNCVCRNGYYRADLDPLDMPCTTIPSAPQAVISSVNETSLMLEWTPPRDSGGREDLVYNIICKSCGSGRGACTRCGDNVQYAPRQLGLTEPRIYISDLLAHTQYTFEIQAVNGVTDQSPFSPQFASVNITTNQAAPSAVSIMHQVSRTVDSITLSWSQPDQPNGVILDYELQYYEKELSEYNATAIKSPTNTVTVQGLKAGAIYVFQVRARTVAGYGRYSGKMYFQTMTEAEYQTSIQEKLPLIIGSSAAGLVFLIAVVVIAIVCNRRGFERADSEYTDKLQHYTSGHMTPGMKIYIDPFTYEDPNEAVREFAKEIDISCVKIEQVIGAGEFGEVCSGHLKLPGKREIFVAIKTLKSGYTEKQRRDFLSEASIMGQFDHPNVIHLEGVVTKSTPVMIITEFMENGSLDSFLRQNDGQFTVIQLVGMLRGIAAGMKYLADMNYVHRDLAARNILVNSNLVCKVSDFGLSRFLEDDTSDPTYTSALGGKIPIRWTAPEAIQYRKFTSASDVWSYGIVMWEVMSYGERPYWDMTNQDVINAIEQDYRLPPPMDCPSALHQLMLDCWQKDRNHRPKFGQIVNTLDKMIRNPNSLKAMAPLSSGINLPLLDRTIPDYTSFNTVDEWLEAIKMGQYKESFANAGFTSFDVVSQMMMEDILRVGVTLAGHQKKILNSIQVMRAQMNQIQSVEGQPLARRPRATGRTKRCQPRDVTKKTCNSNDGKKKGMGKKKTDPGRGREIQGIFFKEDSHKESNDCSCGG
To be noted: at 0.1 µM.

Chain of Epidermal growth factor receptor (Homo sapiens), P00533 [L861Q] (P00533 whole entry L861Q): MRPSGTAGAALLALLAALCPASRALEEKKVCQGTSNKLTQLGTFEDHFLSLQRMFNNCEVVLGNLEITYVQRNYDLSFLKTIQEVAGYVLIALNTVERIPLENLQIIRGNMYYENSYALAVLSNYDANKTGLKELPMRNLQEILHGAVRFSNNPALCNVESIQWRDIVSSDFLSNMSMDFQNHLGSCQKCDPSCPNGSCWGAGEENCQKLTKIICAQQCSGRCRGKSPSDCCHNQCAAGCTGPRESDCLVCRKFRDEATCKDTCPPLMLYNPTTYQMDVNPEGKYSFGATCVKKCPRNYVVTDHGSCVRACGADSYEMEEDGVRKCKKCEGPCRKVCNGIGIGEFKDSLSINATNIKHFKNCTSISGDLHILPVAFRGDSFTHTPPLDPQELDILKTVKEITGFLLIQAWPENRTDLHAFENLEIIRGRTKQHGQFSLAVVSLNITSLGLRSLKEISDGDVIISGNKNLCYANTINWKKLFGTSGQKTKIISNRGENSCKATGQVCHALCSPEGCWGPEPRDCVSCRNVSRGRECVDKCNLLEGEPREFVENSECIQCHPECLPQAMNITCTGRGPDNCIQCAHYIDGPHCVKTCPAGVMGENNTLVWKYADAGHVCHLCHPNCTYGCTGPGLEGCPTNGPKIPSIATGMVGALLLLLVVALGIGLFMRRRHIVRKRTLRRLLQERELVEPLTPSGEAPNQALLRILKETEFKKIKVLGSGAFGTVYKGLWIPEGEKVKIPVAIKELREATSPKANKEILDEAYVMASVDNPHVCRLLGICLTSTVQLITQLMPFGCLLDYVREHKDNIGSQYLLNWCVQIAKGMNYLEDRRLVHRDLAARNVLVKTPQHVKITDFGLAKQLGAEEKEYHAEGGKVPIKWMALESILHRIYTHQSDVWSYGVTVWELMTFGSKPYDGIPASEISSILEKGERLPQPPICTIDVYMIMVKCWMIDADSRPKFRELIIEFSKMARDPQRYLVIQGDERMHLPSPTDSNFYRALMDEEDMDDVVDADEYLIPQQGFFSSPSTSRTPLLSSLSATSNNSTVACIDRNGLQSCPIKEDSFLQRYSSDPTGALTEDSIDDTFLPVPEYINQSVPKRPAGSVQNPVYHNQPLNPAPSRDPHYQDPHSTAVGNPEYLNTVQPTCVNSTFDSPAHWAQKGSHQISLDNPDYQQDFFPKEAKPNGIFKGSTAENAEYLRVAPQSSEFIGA
Chain of Epidermal growth factor receptor (Homo sapiens), P00533 [T790M] (P00533 whole entry T790M): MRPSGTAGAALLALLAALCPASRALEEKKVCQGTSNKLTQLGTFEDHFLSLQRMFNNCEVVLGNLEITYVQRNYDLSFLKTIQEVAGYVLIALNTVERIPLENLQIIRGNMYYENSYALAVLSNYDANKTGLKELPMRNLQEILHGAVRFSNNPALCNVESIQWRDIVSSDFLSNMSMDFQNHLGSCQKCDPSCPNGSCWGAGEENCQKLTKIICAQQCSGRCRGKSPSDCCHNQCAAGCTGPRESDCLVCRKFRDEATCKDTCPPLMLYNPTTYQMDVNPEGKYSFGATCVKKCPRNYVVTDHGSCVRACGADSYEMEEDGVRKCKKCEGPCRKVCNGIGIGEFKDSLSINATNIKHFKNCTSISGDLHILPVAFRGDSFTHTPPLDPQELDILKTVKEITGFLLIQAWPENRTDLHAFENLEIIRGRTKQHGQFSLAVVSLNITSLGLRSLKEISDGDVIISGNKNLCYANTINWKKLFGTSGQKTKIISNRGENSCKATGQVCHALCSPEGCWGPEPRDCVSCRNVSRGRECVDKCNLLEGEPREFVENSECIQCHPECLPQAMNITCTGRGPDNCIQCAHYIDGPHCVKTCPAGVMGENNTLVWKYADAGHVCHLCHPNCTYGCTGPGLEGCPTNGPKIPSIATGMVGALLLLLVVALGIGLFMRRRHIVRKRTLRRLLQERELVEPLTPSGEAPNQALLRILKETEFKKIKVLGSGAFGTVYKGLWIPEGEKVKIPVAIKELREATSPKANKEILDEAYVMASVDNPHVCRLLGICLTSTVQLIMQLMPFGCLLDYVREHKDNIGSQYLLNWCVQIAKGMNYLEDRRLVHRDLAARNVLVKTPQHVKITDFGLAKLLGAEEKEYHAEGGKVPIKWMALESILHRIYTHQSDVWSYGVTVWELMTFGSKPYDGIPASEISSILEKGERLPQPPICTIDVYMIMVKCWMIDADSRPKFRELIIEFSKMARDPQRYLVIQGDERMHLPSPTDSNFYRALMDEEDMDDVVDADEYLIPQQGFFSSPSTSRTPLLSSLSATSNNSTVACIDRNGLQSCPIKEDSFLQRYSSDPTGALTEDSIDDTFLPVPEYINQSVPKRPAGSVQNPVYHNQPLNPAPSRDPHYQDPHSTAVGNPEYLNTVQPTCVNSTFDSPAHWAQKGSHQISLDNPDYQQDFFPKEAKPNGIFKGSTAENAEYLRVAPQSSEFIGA
Chain of Epidermal growth factor receptor (Homo sapiens), P00533 [L858R] (P00533 whole entry L858R): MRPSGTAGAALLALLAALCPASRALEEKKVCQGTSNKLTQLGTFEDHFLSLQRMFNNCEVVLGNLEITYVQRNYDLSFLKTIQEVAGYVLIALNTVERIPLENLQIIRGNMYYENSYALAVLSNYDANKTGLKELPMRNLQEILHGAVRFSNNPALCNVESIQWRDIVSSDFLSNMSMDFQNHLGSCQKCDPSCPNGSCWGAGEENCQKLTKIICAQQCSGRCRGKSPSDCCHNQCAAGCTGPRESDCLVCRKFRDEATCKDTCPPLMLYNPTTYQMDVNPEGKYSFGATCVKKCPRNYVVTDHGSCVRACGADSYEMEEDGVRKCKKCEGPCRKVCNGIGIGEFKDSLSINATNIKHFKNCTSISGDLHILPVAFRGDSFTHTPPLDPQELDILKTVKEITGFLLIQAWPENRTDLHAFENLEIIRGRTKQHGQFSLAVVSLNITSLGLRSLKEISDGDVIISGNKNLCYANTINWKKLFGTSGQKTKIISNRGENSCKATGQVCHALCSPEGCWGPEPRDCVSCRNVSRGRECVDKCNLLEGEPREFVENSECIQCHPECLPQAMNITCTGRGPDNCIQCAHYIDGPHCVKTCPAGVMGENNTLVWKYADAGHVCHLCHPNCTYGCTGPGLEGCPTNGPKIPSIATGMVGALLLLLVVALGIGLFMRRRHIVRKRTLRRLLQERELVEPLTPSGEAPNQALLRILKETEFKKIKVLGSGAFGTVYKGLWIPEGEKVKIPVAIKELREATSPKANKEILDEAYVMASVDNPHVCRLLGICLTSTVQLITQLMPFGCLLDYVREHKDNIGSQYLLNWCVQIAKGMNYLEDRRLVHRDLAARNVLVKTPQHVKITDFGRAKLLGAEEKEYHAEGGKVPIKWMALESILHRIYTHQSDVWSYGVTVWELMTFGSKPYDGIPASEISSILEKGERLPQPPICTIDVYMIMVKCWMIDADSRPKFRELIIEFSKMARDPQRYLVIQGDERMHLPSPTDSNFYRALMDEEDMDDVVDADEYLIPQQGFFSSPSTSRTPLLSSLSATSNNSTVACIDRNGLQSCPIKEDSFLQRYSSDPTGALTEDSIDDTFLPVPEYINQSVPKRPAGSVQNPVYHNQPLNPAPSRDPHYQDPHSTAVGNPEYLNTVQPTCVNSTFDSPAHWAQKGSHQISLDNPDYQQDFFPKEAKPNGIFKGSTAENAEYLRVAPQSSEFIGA
Chain of Ephrin type-A receptor 4 (Homo sapiens) (P54764 whole entry): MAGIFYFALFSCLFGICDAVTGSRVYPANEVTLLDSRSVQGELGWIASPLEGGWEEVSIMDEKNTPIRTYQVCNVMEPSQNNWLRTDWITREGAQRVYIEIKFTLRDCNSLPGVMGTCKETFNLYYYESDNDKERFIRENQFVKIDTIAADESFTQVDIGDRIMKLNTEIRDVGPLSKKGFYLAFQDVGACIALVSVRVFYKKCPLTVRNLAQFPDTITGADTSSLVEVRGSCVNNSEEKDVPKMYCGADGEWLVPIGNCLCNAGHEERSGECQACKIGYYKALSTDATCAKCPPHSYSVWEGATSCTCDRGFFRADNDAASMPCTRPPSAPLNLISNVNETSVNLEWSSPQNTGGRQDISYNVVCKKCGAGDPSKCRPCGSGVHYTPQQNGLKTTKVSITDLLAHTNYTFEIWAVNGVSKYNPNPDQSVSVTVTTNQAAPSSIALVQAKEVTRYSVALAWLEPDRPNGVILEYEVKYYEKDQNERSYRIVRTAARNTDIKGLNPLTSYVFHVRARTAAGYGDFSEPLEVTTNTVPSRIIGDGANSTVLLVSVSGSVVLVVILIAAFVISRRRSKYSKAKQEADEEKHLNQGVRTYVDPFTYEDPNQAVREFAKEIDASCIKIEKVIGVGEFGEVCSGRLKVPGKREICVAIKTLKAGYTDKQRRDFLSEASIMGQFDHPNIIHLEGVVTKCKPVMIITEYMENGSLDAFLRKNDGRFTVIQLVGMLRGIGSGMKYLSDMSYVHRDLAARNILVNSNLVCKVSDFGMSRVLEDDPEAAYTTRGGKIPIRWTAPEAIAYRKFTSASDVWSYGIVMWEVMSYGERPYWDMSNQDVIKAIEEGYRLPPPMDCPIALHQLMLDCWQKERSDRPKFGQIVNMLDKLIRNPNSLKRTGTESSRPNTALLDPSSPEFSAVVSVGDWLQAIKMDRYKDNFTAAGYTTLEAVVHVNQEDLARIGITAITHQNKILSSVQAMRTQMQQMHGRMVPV
Chain of Tyrosine-protein kinase CSK (Homo sapiens) (P41240 2-450 limits assumed): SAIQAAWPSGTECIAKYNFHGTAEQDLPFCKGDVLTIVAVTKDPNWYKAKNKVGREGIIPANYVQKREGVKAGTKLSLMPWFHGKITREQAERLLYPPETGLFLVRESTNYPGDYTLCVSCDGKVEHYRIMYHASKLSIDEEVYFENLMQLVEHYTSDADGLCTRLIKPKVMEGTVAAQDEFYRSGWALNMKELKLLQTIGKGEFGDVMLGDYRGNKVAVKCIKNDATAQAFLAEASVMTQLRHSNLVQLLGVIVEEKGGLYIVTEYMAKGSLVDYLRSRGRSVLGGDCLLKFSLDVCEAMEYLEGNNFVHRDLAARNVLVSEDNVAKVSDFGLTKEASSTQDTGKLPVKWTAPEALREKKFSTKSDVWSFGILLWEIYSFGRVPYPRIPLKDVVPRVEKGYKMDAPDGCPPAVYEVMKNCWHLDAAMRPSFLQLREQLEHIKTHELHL

Consider `N#Cc1ccc2c(-c3ccnc(NC4CC4)n3)c(-c3ccc(F)cc3)nn2c1`, for which the inhibition is 3.45% in assay [1]; 4.32% in assay [2]; 15.8% in assay [3]; 1.52% in assay [4]; 13.8% in assay [5]; 5.89% in assay [6]. The inhibition in [7] is 41.3%; in [8], 1.64%; in assay [9], 12.9%; in assay [10], -0.38%; in [11], 2.72%; in assay [12], 1.77%. Moreover, the inhibition was 2.17% in assay [13]; -2.09% in assay [14]; -0.16% in [15]; 1.29% in assay [16]; 4.31% in assay [17]; 5.96% in [18]. Besides, the figures for the inhibition in [19] and in [20] were 15.6% and 8.8%, respectively.
On to `COc1ccccc1-c1cc(/C=C2\C(=O)Nc3ncc(Br)cc32)cc(Br)c1O`, for which the inhibition in [1] is 3.65%; in assay [2], 2.75%; in [3], 10.6%; in assay [4], -0.76%; in [5], 2.08%; in assay [6], -0.74%. The inhibition was found to be 0.61% in assay [7]; 2.99% in assay [8]; 4.29% in assay [9]; 1.88% in [10]; 1.53% in [11]; 1.24% in assay [12]. In addition, the inhibition in assay [13] turned out to be 4.48%; in assay [14], 1.75%; in assay [15], 3.18%; in [16] it was 4.45%; in [17], 5.49%; in [18] it was 9.58%. Moreover, the inhibition in assay [19] was 6.4%; in assay [20], 6.05%.
On to `CN(C)CCNC(=O)Nc1ccc(N(C)c2ccnc(Nc3ccc(CS(C)(=O)=O)cc3)n2)cc1`, for which the inhibition was determined as 1.47% in assay [1]; 0.92% in [2]; 9.89% in assay [3]; 1.32% in [4]; 3.79% in [5]; 3.58% in assay [6]. Moreover, the inhibition turned out to be 3.5% in assay [7]; 2.9% in assay [8]; 2.38% in assay [9]; 3.69% in assay [10]; 1.68% in assay [11]; 4.53% in [12]. Further, the inhibition in assay [13] was 6.61%; in assay [14], 2.63%; in assay [15], 1.36%; in [16] it was 3.79%; in [17] it was 4.33%; in assay [18], 6.86%. The inhibition in assay [19] worked out at 6.65%; in assay [20] it was 10.6%.
For the compound `O=C(Nc1n[nH]c2nnc(-c3cccnc3)cc12)C1CC1`, the inhibition in assay [1] is -1.56%; in [2], -0.82%; in assay [3], -1%; in [4] it was 0.34%; in assay [5], 1.5%; in [6], -2.25%. In addition, the inhibition in assay [7] is 2.57%; in [8], -1.02%; in assay [9], -0.99%; in [10], -0.29%; in assay [11], -0.7%; in [12], -0.13%. The inhibition was -0.34% in assay [13]; -3.08% in assay [14]; -2.73% in assay [15]; -1.3% in assay [16]; -0.05% in [17]; 0.83% in assay [18]. In addition, the inhibition was 2.33% in assay [19] and 0.05% in assay [20].
On to `O=C(O[C@H]1CN[C@H](C#Cc2cc3ncnc(Nc4ccc5c(cnn5Cc5ccccc5)c4)c3s2)C1)N1CCOCC1`, for which the inhibition in [1] was determined as 4.15%; in assay [2], 0.56%; in [3], 0.22%; in assay [4] it was 72.3%; in assay [5], 83.3%; in [6] it was 14.2%. Besides, the inhibition in assay [7] was 56.2%; in assay [8] it was 25.9%; in assay [9] it was 44.2%; in assay [10] it was 0.87%; in assay [11], 9.06%; in assay [12] it was -5.39%. Moreover, the inhibition in assay [13] is -1.26%; in assay [14], -1.74%; in [15] it was -2.68%; in assay [16], -0.31%; in assay [17], 0.9%; in [18] it was -0.59%. Also, the inhibition in [19] was 1.79%; in assay [20] it was -3.66%.
Consider `COc1cc(N2CCN(C(C)C)CC2)ccc1Nc1nc(Nc2cccc(F)c2C(=O)O)c2cc[nH]c2n1`, for which the inhibition in assay [1] came out at 7.02%; in assay [2], 1.68%; in assay [3], 1.98%; in assay [4], 0.15%; in assay [5], 3.33%; in assay [6], 4.84%. The inhibition in [7] came to 12.6%; in assay [8] it was 4.97%; in assay [9], 5.54%; in assay [10] it was 6.09%; in assay [11], 24.9%; in [12], 9.68%. Moreover, the inhibition in [13] was 48.9%; in [14], 0.65%; in assay [15], -0.38%; in assay [16], 2.98%; in assay [17], 6.01%; in [18], 8.47%. Also, the inhibition in [19] was found to be 11.2%; in assay [20], 9.96%.
For `Cc1nnc(-c2cccc(-c3ccc(C(=O)NCC4CC4)cc3)c2)o1`, the inhibition in [1] is 7.37%; in [2], 2.21%; in [3], 3.42%; in assay [4] it was 1.17%; in assay [5], 3.25%; in [6] it was 2.9%. The inhibition in [7] is 6.91%; in [8] it was 3.75%; in assay [9], 5.65%; in [10] it was 3.93%; in assay [11] it was 4.56%; in assay [12], 2.93%. For the same compound, the inhibition in [13] came to 3.63%; in [14], 1.56%; in [15] it was 0.66%; in [16] it was 5.76%; in assay [17], 6.16%; in [18], 11.3%. In addition, the inhibition amounted to 10.8% in [19] and 11.1% in assay [20].

What is called inhibition is the relative decrease from the control value, in per cent.
